Publication PMC11062922 (Nature Chemical Biology, 2023)
Where two headings read alike, the source gives them in different places.

What was measured:
Set-up in all cases: species or system human, MV4-11 + K-562 + COLO205 + SK-N-BE2 + OVCAR-8
ACVR1B = conditions: read-out: apparent Kd, n = 1
AURKB = conditions: read-out: apparent Kd, n = 1
BTK = conditions: read-out: apparent Kd; compound concentrations:100 nM and 1000 nM (sheet 'Samples'); n = 1
LCK = conditions: read-out: apparent Kd; compound concentrations:100 nM and 1000 nM (sheet 'Samples'); n = 1
NUAK2 = conditions: read-out: apparent Kd, n = 1
RPS6KA3 = conditions: read-out: apparent Kd, n = 1
TTK = conditions: read-out: apparent Kd, n = 1
PIK3CD = conditions: read-out: apparent Kd, n = 1
ABL2 = conditions: read-out: apparent Kd, n = 1
EPHB1 = conditions: read-out: apparent Kd; compound concentrations:100 nM and 1000 nM (sheet 'Samples'); n = 1
PAK6 = conditions: read-out: apparent Kd, n = 1
CDC42BPB = conditions: read-out: apparent Kd, n = 1
BUB1 = conditions: read-out: apparent Kd; compound concentrations:100 nM and 1000 nM (sheet 'Samples'); n = 1
MAP3K11 = conditions: read-out: apparent Kd, n = 1
MAPK14 = conditions: read-out: apparent Kd; compound concentrations:100 nM and 1000 nM (sheet 'Samples'); n = 1
CDK2 = conditions: read-out: apparent Kd, compound concentrations: 100 nM and 1000 nM (sheet 'Samples'), n = 1
MARK2 = conditions: read-out: apparent Kd, n = 1
PKN2 = conditions: read-out: apparent Kd, n = 1
PRKCA = conditions: read-out: apparent Kd, n = 1
RPS6KB1 = conditions: read-out: apparent Kd, n = 1
[1] = compound concentrations:100 nM and 1000 nM (sheet 'Samples')

CNC(=O)c1ccccc1Nc1nc(Nc2ccc(N3CCOCC3)cc2)ncc1Cl.Cl [GSK1576028A]
potency estimated from few doses (ACVR1B; [1]): 243 nM | potency estimated from few doses (AURKB; [1]): 55 nM | potency estimated from few doses (BTK): 256 nM | potency estimated from few doses (LCK): 234 nM | potency estimated from few doses (NUAK2; [1]): 1370 nM | potency estimated from few doses (RPS6KA3; [1]): 549 nM | potency estimated from few doses (TTK; [1]): 2100 nM

CN(C)CC(O)COc1ccc(Nc2nccc(-c3cnn4nc(N5CCOCC5)ccc34)n2)cc1 (centres unmarked) [GW767488X]
potency estimated from few doses (TTK; [1]): 2040 nM

Cc1n[nH]c2cc(Nc3ccnc(Nc4cccc(CN5CCOCC5)c4)n3)ccc12 [GW682569X]
potency estimated from few doses (PIK3CD; compound concentrations: 100 nM and 1000 nM (sheet 'Samples'), CATDS: 0.35370860335397603): 121 nM

CC(=O)N[C@@H](Cc1ccc(OP(=O)(O)O)cc1)C(=O)N[C@H]1CCC(=O)N2CCC[C@@H](C(=O)NCc3ccc(Cl)cc3)N2C1=O [RO0325308-000]
potency estimated from few doses (ABL2; [1]): 60.3 nM | potency estimated from few doses (EPHB1): 71.6 nM

COC(=O)c1cccc(NC(=O)NC2CCN(c3ccnc(Nc4cc(OC)c(OC)c(OC)c4)n3)C2)c1 (centres unmarked) [GSK1379767A]
potency estimated from few doses (PIK3CD; compound concentrations: 100 nM and 1000 nM (sheet 'Samples'), CATDS: 0.49933192218353101): 112 nM

Cc1ccccc1-n1ncc(C(=O)c2ccccc2)c1N [RO1151248-000]
potency estimated from few doses (ABL2; compound concentrations: 100 nM and 1000 nM (sheet 'Samples'), CATDS: 2.8713823072650399E-2): 630 nM | potency estimated from few doses (PIK3CD; compound concentrations: 100 nM and 1000 nM (sheet 'Samples'), CATDS: 6.44780865676087E-2): 184 nM

CCN(CC)Cc1ccc(Nc2nccc(-c3cnn4ncccc34)n2)cc1 [GW780056X]
potency estimated from few doses (NUAK2; compound concentrations: 100 nM and 1000 nM (sheet 'Samples'), CATDS: 2.1304819470262599E-2): 1070 nM | potency estimated from few doses (PAK6; compound concentrations: 100 nM and 1000 nM (sheet 'Samples'), CATDS: 1.8956003976459398E-2): 1620 nM

Cl.Cl.NC(CNC(=O)c1cc(Br)c(-c2ccnc3[nH]ccc23)s1)c1ccccc1.NC(CNC(=O)c1cc(Br)c(-c2ccnc3[nH]ccc23)s1)c1ccccc1 (centres unmarked) [GSK1322949A]
potency estimated from few doses (CDC42BPB; compound concentrations: 100 nM and 1000 nM (sheet 'Samples'), CATDS: 4.7345157694920897E-2): 499 nM | potency estimated from few doses (NUAK2; compound concentrations: 100 nM and 1000 nM (sheet 'Samples'), CATDS: 3.0654913086493301E-2): 1150 nM

CS(=O)(=O)CCn1c(=O)c(Oc2ccc(F)cc2F)cc2cnc(NC3CCOCC3)nc21 [RO5027956-000]
potency estimated from few doses (BUB1): 1490 nM | potency estimated from few doses (EPHB1): 892 nM | potency estimated from few doses (LCK): 1160 nM | potency estimated from few doses (MAP3K11; [1]): 1930 nM | potency estimated from few doses (MAPK14): 17.9 nM

O=C(O)C(F)(F)F.O=C(O)C(F)(F)F.O=c1[nH]ccc2nc(N[C@@H]3CCCNC3)nc(Nc3ccc(S(=O)(=O)N4CCOCC4)cc3)c12.O=c1[nH]ccc2nc(N[C@@H]3CCCNC3)nc(Nc3ccc(S(=O)(=O)N4CCOCC4)cc3)c12 [GSK2177277A]
potency estimated from few doses (AURKB; compound concentrations: 100 nM and 1000 nM (sheet 'Samples'), CATDS: 9.0566947478628902E-3): 373 nM | potency estimated from few doses (CDC42BPB; compound concentrations: 100 nM and 1000 nM (sheet 'Samples'), CATDS: 1.0245441654914001E-2): 255 nM | potency estimated from few doses (CDK2; CATDS: 8.3972230361842193E-3): 481 nM | potency estimated from few doses (MAP3K11; compound concentrations: 100 nM and 1000 nM (sheet 'Samples'), CATDS: 9.6570166700827697E-3): 305 nM | potency estimated from few doses (MARK2; compound concentrations: 100 nM and 1000 nM (sheet 'Samples'), CATDS: 1.4475960848297199E-2): 105 nM | potency estimated from few doses (NUAK2; compound concentrations: 100 nM and 1000 nM (sheet 'Samples'), CATDS: 4.5069810988754302E-2): 13.3 nM | potency estimated from few doses (PAK6; compound concentrations: 100 nM and 1000 nM (sheet 'Samples'), CATDS: 6.8069472857734698E-3): 1140 nM | potency estimated from few doses (PKN2; compound concentrations: 100 nM and 1000 nM (sheet 'Samples'), CATDS: 1.4426641074697899E-2): 105 nM | potency estimated from few doses (PRKCA; compound concentrations: 100 nM and 1000 nM (sheet 'Samples'), CATDS: 8.97994124779509E-3): 383 nM | potency estimated from few doses (RPS6KA3; compound concentrations: 100 nM and 1000 nM (sheet 'Samples'), CATDS: 8.0041967490872001E-3): 573 nM | potency estimated from few doses (TTK; compound concentrations: 100 nM and 1000 nM (sheet 'Samples'), CATDS: 6.1777236356659101E-3): 1950 nM

CCn1c(-c2nonc2N)nc2c(C#CC(C)(C)O)nc(O[C@@H](CN)c3ccccc3)cc21.O=C(O)C(F)(F)F [GSK1007102B]
potency estimated from few doses (CDC42BPB; [1]): 1280 nM | potency estimated from few doses (MARK2; [1]): 173 nM | potency estimated from few doses (PAK6; [1]): 1090 nM | potency estimated from few doses (PKN2; [1]): 390 nM | potency estimated from few doses (PRKCA; [1]): 1410 nM | potency estimated from few doses (RPS6KB1; [1]): 1890 nM

NCC(NC(=O)c1cc(-c2cn[nH]c2)c(-c2ccnc3[nH]ccc23)s1)c1ccccc1.NCC(NC(=O)c1cc(-c2cn[nH]c2)c(-c2ccnc3[nH]ccc23)s1)c1ccccc1.O=C(O)C(F)(F)F.O=C(O)C(F)(F)F (centres unmarked) [GSK1325775A]
potency estimated from few doses (ACVR1B; compound concentrations: 100 nM and 1000 nM (sheet 'Samples'), CATDS: 3.7153250837812998E-2): 1020 nM | potency estimated from few doses (CDC42BPB; compound concentrations: 100 nM and 1000 nM (sheet 'Samples'), CATDS: 0.23472145831324301): 29.3 nM | potency estimated from few doses (PKN2; compound concentrations: 100 nM and 1000 nM (sheet 'Samples'), CATDS: 3.8123557619569197E-2): 949 nM

CN(C)CCNC(=O)Nc1ccc(N(C)c2ccnc(Nc3ccc(CS(C)(=O)=O)cc3)n2)cc1.Cl [GW830900A]
potency estimated from few doses (AURKB; [1]): 387 nM | potency estimated from few doses (TTK; [1]): 2150 nM

CS(=O)(=O)Nc1ccc(-c2ccnc3[nH]ccc23)cc1 [GSK993273A]
potency estimated from few doses (PIK3CD; [1]): 183 nM

Cc1cccc(Nc2nc(N[C@H]3CCNC3)ncc2C(N)=O)c1.Cl [GSK2197149A]
potency estimated from few doses (MAP3K11; [1]): 1330 nM | potency estimated from few doses (PIK3CD; [1]): 10.5 nM | potency estimated from few doses (PRKCA; [1]): 437 nM

CN(c1ccc(NC(=O)NCCN2CCOCC2)cc1)c1ccnc(Nc2ccc(CS(C)(=O)=O)cc2)n1.Cl [GW830365A]
potency estimated from few doses (AURKB; compound concentrations: 100 nM and 1000 nM (sheet 'Samples'), CATDS: 8.1167400456920294E-2): 384 nM

c1ccc(-c2n[nH]cc2Nc2ccnc3ccccc23)nc1 [GW694077X]
potency estimated from few doses (PIK3CD; compound concentrations: 100 nM and 1000 nM (sheet 'Samples'), CATDS: 5.6537253255213298E-2): 148 nM | potency estimated from few doses (PKN2; compound concentrations: 100 nM and 1000 nM (sheet 'Samples'), CATDS: 2.23851306081322E-2): 2310 nM

CNc1cc(-c2ccc3c(N)n[nH]c3c2)nc(N)n1 [GSK2224810A]
potency estimated from few doses (ACVR1B; [1]): 361 nM | potency estimated from few doses (EPHB1): 1180 nM | potency estimated from few doses (PIK3CD; [1]): 83.4 nM

O=C(O)C(F)(F)F.O=c1[nH]ccc2nc(N[C@@H]3CCNC3)nc(Nc3cc(Cl)cc(Cl)c3)c12 [GSK2188764A]
potency estimated from few doses (CDC42BPB; [1]): 1870 nM | potency estimated from few doses (MAP3K11; [1]): 813 nM | potency estimated from few doses (MARK2; [1]): 535 nM | potency estimated from few doses (PAK6; [1]): 538 nM | potency estimated from few doses (PRKCA; [1]): 905 nM | potency estimated from few doses (RPS6KB1; [1]): 1520 nM

COc1cc[nH]c1/C=C1\C(=O)Nc2ccc(F)c(C#CC3(O)CCNCC3)c21.Cl [RO0282986-001]
potency estimated from few doses (CDK2; CATDS: 1.26412371427807E-2): 615 nM | potency estimated from few doses (MARK2; compound concentrations: 100 nM and 1000 nM (sheet 'Samples'), CATDS: 1.32977550051059E-2): 536 nM | potency estimated from few doses (RPS6KA3; compound concentrations: 100 nM and 1000 nM (sheet 'Samples'), CATDS: 1.1263723561624001E-2): 868 nM | potency estimated from few doses (TTK; compound concentrations: 100 nM and 1000 nM (sheet 'Samples'), CATDS: 9.4369633718921209E-3): 1690 nM

COc1cc(Nc2nccc(N3CCC(NC(=O)c4cccc(NC(C)=O)c4)C3)n2)cc(OC)c1OC (centres unmarked) [GSK1379754A]
potency estimated from few doses (RPS6KB1; compound concentrations: 100 nM and 1000 nM (sheet 'Samples'), CATDS: 8.2773531247457094E-2): 1830 nM

CCn1c(-c2cccnc2O)nc2cnccc21 [SB-736715]
potency estimated from few doses (ACVR1B; compound concentrations: 100 nM and 1000 nM (sheet 'Samples'), CATDS: 1.8200726561527599E-2): 889 nM | potency estimated from few doses (PIK3CD; compound concentrations: 100 nM and 1000 nM (sheet 'Samples'), CATDS: 9.8292238183885799E-2): 84.5 nM | potency estimated from few doses (TTK; compound concentrations: 100 nM and 1000 nM (sheet 'Samples'), CATDS: 1.5814183064690599E-2): 1160 nM

COc1ccc(Nc2nccc(-c3ccc(NC(=O)c4cc5cc(F)ccc5[nH]4)cc3)n2)cc1 [GSK1229496A]
potency estimated from few doses (ACVR1B; compound concentrations: 100 nM and 1000 nM (sheet 'Samples'), CATDS: 0.38937877773487001): 643 nM

CS(=O)(=O)Nc1cccc(-c2ccc3c(NC(=O)C4CC4)n[nH]c3c2)c1 [SB-742864]
potency estimated from few doses (PIK3CD; compound concentrations: 100 nM and 1000 nM (sheet 'Samples'), CATDS: 0.40980617743007602): 162 nM

Nc1nc(Nc2ccccc2)cc(-c2ccc3c(N)n[nH]c3c2)n1 [GSK2225749A]
potency estimated from few doses (ACVR1B; [1]): 293 nM | potency estimated from few doses (BUB1): 1900 nM

CC(C)Nc1cc(-c2ccc3c(N)n[nH]c3c2)nc(N)n1 [GSK2221681A]
potency estimated from few doses (ACVR1B; [1]): 803 nM
